Bioassay records as filed in PubChem BioAssay.
E-sel TNF inh = E-selectin induction blockers in HUVEC – imaging, immunofluorescence, high content, primary screen | HUVEC TNFa-induced E-selectin immunofluorescence | inhibition, % at 2 µM | hit rate 0.71% among 120,000 | AID 1246, 2008;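 active means inhibition above the batch mean plus 3 SD, and confirmed as a hit on visual image review, cut at about 43% in these data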
CYP2C19 act = human CYP2C19 activators, primary screen, biochemical, luminescence; 96,000 tested, under 10 active; activation factor at 5 µM; recombinant CYP2C19, luciferin-H EGE luminescence; stronger effect = higher value; 0 = fully inhibited enzyme, 1 = untreated enzyme; Cytochrome P450 2C19 (Homo sapiens), P33261;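 active means activation factor of at least 2 at 5 µM in the primary screen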
CYP2C19 inhib = blockers of cytochrome P450 2C19 activity – biochemical, luminescence, ADME assay, primary screen; P33261; CYP2C19 Supersomes, luciferin-H EGE luminescence, 30 min; inhibition, % at 5 µM; hit rate 21% among 96,000;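 active means CYP2C19 inhibition above a set limit at 5 µM in the primary screen, cut at about 50% in these data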
CYP2C9 inh = blockers of cytochrome P450 2C9 activity – biochemical, luminescence, ADME assay, primary screen; P11712; CYP2C9 Supersomes, luciferin-H conversion; inhibition, % at 5 µM; hit rate 20% among 96,000; AID 777, 2007;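 active means blocking of liver enzyme CYP2C9 beyond about 50% at 5 µM, limit read from the data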
Target sequence (P11712 whole entry, looked up): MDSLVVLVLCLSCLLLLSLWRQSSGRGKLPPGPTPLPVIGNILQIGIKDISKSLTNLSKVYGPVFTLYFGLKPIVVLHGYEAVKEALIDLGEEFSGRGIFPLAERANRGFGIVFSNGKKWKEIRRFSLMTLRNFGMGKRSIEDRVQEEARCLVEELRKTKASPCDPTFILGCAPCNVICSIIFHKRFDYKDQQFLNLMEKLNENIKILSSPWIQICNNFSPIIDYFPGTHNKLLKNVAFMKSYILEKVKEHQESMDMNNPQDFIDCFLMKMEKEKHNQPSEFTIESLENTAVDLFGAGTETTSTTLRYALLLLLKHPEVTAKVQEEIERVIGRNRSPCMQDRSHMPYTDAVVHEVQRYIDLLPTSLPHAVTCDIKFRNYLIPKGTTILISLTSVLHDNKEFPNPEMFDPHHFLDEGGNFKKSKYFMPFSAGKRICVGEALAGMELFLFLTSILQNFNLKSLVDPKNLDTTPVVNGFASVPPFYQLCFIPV
F-actin modifier = modifiers of F-actin cytoskeleton organization, primary screen, imaging, HUVEC, phalloidin staining, high-content imaging; HUVEC TNFa F-actin phalloidin imaging; inhibition, % at 2 µM; hit rate 0.18% among 91,000; AID 836, 2007;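 active means inhibition above the batch mean plus 3 SD and confirmed as a hit by visual image inspection, cut at about 30% in these data, passing the limit was not always enough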
CYP2C9 act = human CYP2C9 activators, primary screen, biochemical, luminescence | hit rate 1.4% among 96,000 | AID 1024, 2008 | activation factor at 5 µM | recombinant CYP2C9, luciferin-H conversion; stronger effect = higher value; factor 1 = untreated enzyme, 0 = blocked;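 active means activation factor of 2 or more for CYP2C9 at a 5 µM dose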
Large screens that a line does not name were inactive. Shown are actives, neighbours in structure and some others; about 22% of the full set was active somewhere.

C=CCSc1nc(O)c(CC)c(=O)n1C(C)CC (configuration not stated)	CYP2C19 inhib 63 (no result: E-sel TNF inh)
Cc1ccc(-c2noc(CCC(=O)NC3CCCc4ccccc43)n2)cc1 (configuration not stated)	CYP2C9 inh 62 (no result: F-actin modifier)
CCN(C(=O)CSc1nc2ccccc2c(=O)n1CCOC)C1CCS(=O)(=O)C1 (configuration not stated)	none (no result: CYP2C19 act, CYP2C19 inhib, CYP2C9 inh, F-actin modifier, CYP2C9 act)
Cc1ccc(-n2nc(C(=O)N3CCN(C)CC3)c3c4ccccc4n(C)c3c2=O)cc1	none (no result: CYP2C19 act, CYP2C19 inhib, CYP2C9 inh, CYP2C9 act)
CCc1nc(N2CCN(Cc3ccc4c(c3)OCO4)CC2)c2oc3ccccc3c2n1	CYP2C9 inh 51.4
CSc1nsc(SC)c1C(=O)Nc1ccc(C)cc1	none
O=C(CCSc1nnc(-c2ccncc2)o1)Nc1cccc2ccccc12	none (no result: CYP2C19 act, CYP2C19 inhib, CYP2C9 inh, CYP2C9 act)
CCc1cccc(NC(=O)CCc2nc(-c3cccs3)no2)c1	CYP2C19 inhib 93, CYP2C9 inh 83 (no result: E-sel TNF inh)
CC(=O)c1ccc(-n2nnnc2SCC(=O)N2CCc3ccccc3C2)cc1	none (no result: CYP2C19 act, CYP2C19 inhib, CYP2C9 inh, CYP2C9 act)
CCCc1cc(=O)[nH]c(SCc2cccc(C)c2)n1	none (no result: F-actin modifier)
Cc1cc(C)cc(C(=O)Oc2coc(CSc3nnc(NC(=O)C4CC4)s3)cc2=O)c1	E-sel TNF inh 61 (no result: CYP2C19 act, CYP2C19 inhib, CYP2C9 inh, F-actin modifier, CYP2C9 act)
COc1ccc(C)cc1S(=O)(=O)NC1CCCC1	CYP2C19 inhib 83.4
CC(=O)N=c1sc(C(C)(C)C)c(C)n1C	none
CCOc1ccccc1CN(CCc1ccc2c(c1)OCO2)Cc1ccccn1	CYP2C19 inhib 98, CYP2C9 inh 58
O=C(NCC1CCCO1)c1c(O)c2cccc3c2n(c1=O)CC3 (configuration not stated)	none (no result: E-sel TNF inh)
COc1ccc(-c2cc(C(F)(F)F)n3nc(C(=O)NCc4ccco4)cc3n2)cc1OC	CYP2C19 inhib 75.9, CYP2C9 inh 69.4
Cc1cccc(C)c1NC(=O)Cn1c(=O)n(CCCC(=O)NCc2ccco2)c(=O)c2sccc21	CYP2C9 inh 78
Cc1ccc(-c2ccc(SCC(=O)Nc3nonc3C)nn2)cc1	CYP2C9 inh 86.3 (no result: F-actin modifier)
CN1CCN(C(=O)CN(Cc2ccc(Cl)cc2)S(C)(=O)=O)CC1	CYP2C19 inhib 69.3
COc1ccc(S(=O)(=O)n2nc(-c3ccc(Cl)cc3)cc2N)cc1OC	CYP2C19 inhib 83, CYP2C9 inh 80 (no result: E-sel TNF inh)
COc1ccc(-c2noc(CCC(=O)NCCCN3CCC(C)CC3)n2)cc1	none
Cc1cc(NC(=O)CSc2nnc(-c3ccc(Br)o3)n2Cc2ccccc2)no1	CYP2C19 inhib 58.0, CYP2C9 inh 66.2
COc1ccc(C2CC(c3ccccc3)Nc3nc(N)nn32)cc1 (configuration not stated)	none
CN1CCN(C(=O)C2CCN(S(=O)(=O)c3cnc[nH]3)CC2)CC1	none (no result: F-actin modifier)
CC(C)CCNC(=O)CSc1nc2ccsc2c(=O)n1NC(=O)c1ccccc1	none
Cc1ccc(C(=O)CSc2nnc(C(C)C)n2C)cc1C	none (no result: CYP2C19 act, CYP2C19 inhib, CYP2C9 inh, F-actin modifier, CYP2C9 act)
COCCCNC(=O)CC(NS(=O)(=O)c1ccc(C)cc1)c1ccco1 (configuration not stated)	none
O=C(c1c(Cl)nc2sccn12)N1CCN(c2cccc(Cl)c2)CC1	CYP2C19 inhib 82.9, CYP2C9 inh 68.6
O=c1[nH]c2ccc(Cl)cc2c(-c2ccccc2)c1SC(=S)N1CCCCC1	CYP2C9 inh 52
COc1ccc(-c2cc(C(=O)Nc3cnn(Cc4ccccc4C)c3)no2)cc1OC	E-sel TNF inh 78
Cc1ccccc1NC1c2ccccc2C(=O)N1Cc1ccco1 (configuration not stated)	none (no result: E-sel TNF inh)
Cc1ccc2nc(NC(=O)C(NS(=O)(=O)c3cccc4nsnc34)C(C)C)sc2c1 (configuration not stated)	CYP2C9 inh 77
O=C(CSc1nc(O)cc(=O)n1-c1ccccc1)Nc1ccccn1	none (no result: CYP2C19 act, CYP2C19 inhib, CYP2C9 inh, F-actin modifier, CYP2C9 act)
COc1cccc(C(=O)N(Cc2cc3cc(C)ccc3[nH]c2=O)CC2CCCO2)c1 (configuration not stated)	none (no result: F-actin modifier)
Clc1ccc(CSc2nnc(-c3sccc3-n3cccc3)o2)cc1	none
COc1ccc2nc(NC(=O)C3CCCN3S(=O)(=O)c3ccc(C)cc3)sc2c1 (configuration not stated)	CYP2C19 inhib 68
O=c1c2c(ncn2C2CCCC2)n(Cc2ccccc2)c(=O)n1CCOc1ccc(Br)cc1	none (no result: CYP2C19 act, CYP2C19 inhib, CYP2C9 inh, F-actin modifier, CYP2C9 act)
O=c1c2ccccc2c(-c2ccccc2)nn1-c1cc(Cl)ccc1[N+](=O)[O-]	CYP2C19 inhib 61.0
CC1CCN(c2nc(-c3ccncc3)nc3ccccc23)CC1	CYP2C19 inhib 93, CYP2C9 inh 76
CCOC(=O)C1=C(N)n2c(s/c(=C/c3ccco3)c2=O)=C(C(=O)OC)C1c1ccco1 (configuration not stated)	CYP2C9 inh 78
O=C1N(Cc2ccccc2)CCCC12CCCN(Cc1ccccc1)C2=O	none
OC(CN1CCN(c2ccccc2)CC1)c1c[nH]c2ccccc12 (configuration not stated)	CYP2C19 inhib 57
COc1ccc(-c2csc(/C(C#N)=C\c3cccc([N+](=O)[O-])c3)n2)cc1	none (no result: CYP2C19 act, CYP2C19 inhib, CYP2C9 inh, F-actin modifier, CYP2C9 act)
COC(=O)c1cc(NC(=O)C2COc3ccccc3O2)cc(C(=O)OC)c1 (configuration not stated)	CYP2C19 inhib 63, CYP2C9 inh 73
Cc1onc(-c2ccccc2)c1C(=O)Nc1nnc(COc2ccc(Cl)cc2)s1	CYP2C19 inhib 54, CYP2C9 inh 98
COc1ccc2c(c1)c1nnc(SCC(=O)N3C(C)CCCC3C)nc1n2C (configuration not stated)	CYP2C9 inh 66
CSc1nc2sc3c(c2c(=O)n1C)CCC(C)C3 (configuration not stated)	none (no result: F-actin modifier)
COC(=O)c1sccc1NC(=S)N1CCN(c2ccc(F)cc2)CC1	none (no result: CYP2C19 act, CYP2C19 inhib, CYP2C9 inh, F-actin modifier, CYP2C9 act)
O=C(O)c1cc(-c2ccc(O)cc2)nc2ccccc12	none (no result: E-sel TNF inh)
O=C1[C@H]2[C@@H](C(=O)N1c1cc(Cl)cc(Cl)c1)[C@]1(C(=O)Nc3ccccc31)N1CCC[C@@H]21	CYP2C19 inhib 52, CYP2C9 inh 90 (no result: E-sel TNF inh)
COc1ccc(/C=C(/C#N)C(=O)Nc2cccc(C)c2C)cc1C(=O)O	CYP2C19 inhib 58
Cn1nc(C(=O)Nc2nc3ccccc3[nH]2)c2ccccc2c1=O	none (no result: CYP2C19 act, CYP2C19 inhib, CYP2C9 inh, F-actin modifier, CYP2C9 act)
C=CCNC(=O)c1ccccc1NC(=O)c1ccc(Cl)c(S(=O)(=O)Nc2ccccc2)c1	CYP2C19 inhib 62, CYP2C9 inh 62
COc1ccccc1-c1c(C(F)(F)F)oc2cc(OCC(=O)Nc3ccccc3C(F)(F)F)ccc2c1=O	none (no result: CYP2C19 act, CYP2C19 inhib, CYP2C9 inh, F-actin modifier, CYP2C9 act)
Cc1c(NC(=O)C(CC(=O)O)NCc2ccco2)c(=O)n(-c2ccccc2)n1C (configuration not stated)	none (no result: CYP2C19 act, CYP2C19 inhib, CYP2C9 inh, CYP2C9 act)
Cc1cc(=O)oc(C)c1C(=O)NCCCN1CCN(c2ccccc2F)CC1	CYP2C9 inh 63.6 (no result: E-sel TNF inh)
O=C(CCn1c(=O)sc2ccccc21)Nc1nc2ccccc2s1	CYP2C9 inh 80
CC(NC(=O)c1ccc(CS(=O)(=O)c2ccc(Cl)cc2)o1)c1ccc2c(c1)OCCO2 (configuration not stated)	CYP2C9 inh 74
CCc1nc2c(cnn2-c2ccc(F)cc2)c(=O)n1-c1ccc(N2CCC(C)CC2)cc1	CYP2C19 inhib 50 (no result: E-sel TNF inh)
